# Assay results taken from PubChem BioAssay (NCATS).
# Records with an inconclusive call do not appear. A number with no mark means an inactive call. Activity calls are given as the source filed them. Calls come from the whole dose curve; as a rule, active = well fitted curve in the direction sought with a large enough effect; inconclusive = small, poorly fitted or top-dose-only effect, or another doubt; inactive = no such curve, though single readings can be large; an effect the other way counts as inactive or inconclusive.
# Assays:
# [1] = target: Retinaldehyde dehydrogenase 3 (Homo sapiens) (UniProt P47895); experiment: qHTS for Inhibitors of the Aldehyde Dehydrogenase Family (ALDH1A3) Confirmatory screens (AID 2061311); note: potency is the fitted concentration of half-maximal effect; nearly all actives have a fitted effect of over 60% in size
# [2] = target: Retinal dehydrogenase 2 (Homo sapiens) (UniProt O94788); experiment: qHTS for Inhibitors of the Aldehyde Dehydrogenase Family (ALDH1A2) Confirmation screens (AID 2061314); note: potency is the fitted concentration of half-maximal effect; nearly all actives have a fitted effect of over 65% in size
# [3] = target: Retinaldehyde dehydrogenase 3 (Homo sapiens) (UniProt P47895); experiment: qHTS for Inhibitors of the Aldehyde Dehydrogenase Family (ALDH1A3) Primary screen (AID 2061315);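 note: plate controls were DMSO vehicle for no effect and reference inhibitor for full effect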
# [4] = target: Aldehyde dehydrogenase 1A1 (Homo sapiens) (UniProt P00352); experiment: qHTS for Inhibitors of the Aldehyde Dehydrogenase Family (ALDH1A1) Confirmatory screens (AID 2061316); note: potency is the fitted concentration of half-maximal effect; nearly all actives have a fitted effect of over 65% in size
# [5] = BET inhibitor-based combinations targeting novel dependencies in MECOM-rearranged (r) AML: SET-2 cell line (AID 2202231); conditions: SET-2 AML cells viability, CellTiter-Glo luminescence, 48 h; viability: stronger effect = lower value, concentration not given here; note: nearly all actives have a fitted effect of over 35% in size; note: potency is the fitted concentration of half-maximal effect;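 for viability: plate controls were DMSO treated cells for no effect and wells without cells for full effect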
# Procedure, shortened: (§1)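 Here, 11-point titrations of each agent were applied to 500 seeded cells and incubated 48 hr; CellTiter-Glo signal, scaled against DMSO and empty wells, was integrated as AUC, then Z-scored within the individual line.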
# [6] = BET inhibitor-based combinations targeting novel dependencies in MECOM-rearranged (r) AML: OCI-AML3 cell line (AID 2202232); conditions: Potency: OCI-AML3 viability; note: nearly all actives have a fitted effect of over 35% in size; note: potency is the fitted concentration of half-maximal effect
# Procedure, shortened: as §1
# [7] = BET inhibitor-based combinations targeting novel dependencies in MECOM-rearranged (r) AML: MV-4-11 cell line (AID 2202233); note: nearly all actives have a fitted effect of over 45% in size; note: potency is the fitted concentration of half-maximal effect
# Procedure, shortened: (§2)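 Normalized to DMSO and empty-well controls, the luminescence data from CellTiter-Glo after 48 hr drug exposure were fitted across 11 concentrations. Reported metrics are area under the dose-response curve and its Z-transformed form.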
# [8] = BET inhibitor-based combinations targeting novel dependencies in MECOM-rearranged (r) AML: UCSD-AML1 cell line (AID 2202235); note: nearly all actives have a fitted effect of over 40% in size; note: potency is the fitted concentration of half-maximal effect
# Procedure, shortened: as §2
# [9] = target: Aldehyde dehydrogenase, mitochondrial (Homo sapiens) (UniProt P05091); experiment: qHTS for Inhibitors of the Aldehyde Dehydrogenase Family (ALDH2) Primary screen (AID 2061308);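 note: plate controls were vehicle for no effect and reference inhibitor for full effect; nearly all actives have a fitted effect of over 55% in size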
# [10] = BET inhibitor-based combinations targeting novel dependencies in MECOM-rearranged (r) AML: AML-191 cell line (AID 2202236; note: nearly all actives have a fitted effect of over 35% in size; note: potency is the fitted concentration of half-maximal effect)
# Procedure, shortened: as §1
# [11] = BET inhibitor-based combinations targeting novel dependencies in MECOM-rearranged (r) AML: AML-194 cell line (AID 2202237; note: nearly all actives have a fitted effect of over 40% in size; note: potency is the fitted concentration of half-maximal effect)
# Procedure, shortened: as §1
# [12] = BET inhibitor-based combinations targeting novel dependencies in MECOM-rearranged (r) AML: HNT-34 cell line (AID 2202234); note: nearly all actives have a fitted effect of over 35% in size; note: potency is the fitted concentration of half-maximal effect
# Procedure, shortened: as §2
smiles,measurement,setting,value
COc1ccc(-n2c(C)cc(-c3nnc4n3CCCCC4)c2C)cc1,Potency,[1],10.1 µM (active)
same,Potency,[2],12.7 µM (active)
same,Potency,[3],inactive
same,Potency,[4],12.7 µM (active)
O=C(CBr)N1CC([N+](=O)[O-])([N+](=O)[O-])C1,Potency,[5],38.2 µM (active)
same,Potency,[6],34 µM (active)
same,Potency,[7],34 µM (active)
same,Potency,[8],inactive
C[C@H]1CCC/C=C/C2C[C@H](O)C[C@H]2[C@H](O)/C=C/C(=O)O1 (stereo not given in full),Potency,[9],inactive
same,Potency,[3],inactive
same,Potency,[6],0.417 µM (active)
same,Potency,[7],0.263 µM (active)
same,Potency,[10],332 nM (active)
same,Potency,[11],372 nM (active)
C=C[C@H]1CN2CCC1C[C@@H]2[C@@H](O)c1ccnc2ccccc12 (stereo not given in full),viability,[5],98.5%
same,Potency,[6],inactive
same,Potency,[12],inactive
same,Potency,[8],inactive
C[C@]12CC[C@@H]3[C@@H](CCC4=CC(=O)CC[C@@H]43)[C@@H]1CC[C@@H]2OC(=O)CCc1ccccc1,viability,[5],104%
same,Potency,[6],inactive
same,Potency,[7],18.6 µM (active)
same,Potency,[10],inactive
Cc1cc(SCc2sc(-c3ccc(C(F)(F)F)c(F)c3)nc2C)ccc1OCC(=O)O,Potency,[9],inactive
same,Potency,[3],inactive
same,viability,[5],99.6%
same,Potency,[8],inactive
same,Potency,[10],inactive
same,Potency,[11],inactive
CCC1CN2CCC3(C(=O)Nc4cccc(O)c43)C2CC1/C(=C/OC)C(=O)OC (stereo not given),Potency,[9],inactive
same,Potency,[3],inactive
Cc1nc2ccccn2c1P(=S)(c1ccccc1)c1ccccc1,Potency,[3],inactive
CC1(C)CC[C@]2(NC(=O)C(C)(F)F)CC[C@]3(C)[C@H](C(=O)C=C4[C@@]5(C)C=C(C#N)C(=O)C(C)(C)[C@@H]5CC[C@]43C)[C@@H]2C1,Potency,[5],1.66 µM (active)
same,Potency,[6],1.48 µM (active)
same,Potency,[7],1.18 µM (active)
same,Potency,[12],1.66 µM (active)
same,Potency,[8],1320 nM (active)
same,Potency,[10],1860 nM (active)
COc1cccc(CNc2ccc(C(=O)Nc3nccs3)cc2)c1O,Potency,[9],inactive
same,Potency,[3],inactive
OC(CNc1ccccc1)Cn1c2ccc(Br)cc2c2cc(Br)ccc21 (stereo not given),Potency,[9],inactive
same,Potency,[3],inactive
O=C(O)CNC(=O)C1C(=O)N(C2CCCCC2)C(=O)N(C2CCCCC2)C1=O,viability,[5],114%
same,Potency,[6],inactive
same,Potency,[12],inactive
same,Potency,[11],inactive
Cc1nn2c(=O)cc(N3CCNCC3)nc2s1,Potency,[9],inactive
same,Potency,[3],inactive
O=c1cccc2n1CC1CNC[C@H]2C1,viability,[5],119%
same,Potency,[6],inactive
same,Potency,[12],inactive
same,Potency,[10],inactive
C/C=C(\C)C(=O)O[C@H]1CC2C(=C1C)[C@H]1OC(=O)[C@](C)(O)[C@]1(O)[C@H](OC(=O)CCC)C[C@@]2(C)OC(C)=O (stereo not given in full),Potency,[9],inactive
same,Potency,[3],inactive
O=C(Nc1ccncc1)C(=O)c1cn(Cc2ccc(Cl)cc2)c2ccccc12,Potency,[5],0.525 µM (active)
same,Potency,[6],0.417 µM (active)
same,Potency,[8],332 nM (active)
same,Potency,[10],263 nM (active)
[Cl][Pt].[NH2-].[NH2-].c1ccncc1,Potency,[1],11.3 µM (active)
same,Potency,[2],17.9 µM (active)
same,Potency,[4],7.12 µM (active)
COc1cccc(CNc2ccc(S(=O)(=O)Nc3nc(C)c(C)s3)cc2)c1O,Potency,[1],12.7 µM (active)
same,Potency,[4],10.1 µM (active)
CC1(C)C(=O)N(c2ccc(C#N)c(C(F)(F)F)c2)C(=S)N1Cc1ccc(-c2cn[nH]n2)cc1,Potency,[5],16.6 µM (active)
same,Potency,[6],11.8 µM (active)
same,Potency,[8],inactive
same,Potency,[10],18600 nM (active)
O=C(O)c1ccc(O)c2ncc(N3CCCNCC3)cc12,Potency,[3],inactive
CC(=O)OC[C@H]1O[C@@H]([S-])[C@H](OC(C)=O)[C@@H](OC(C)=O)[C@@H]1OC(C)=O.CC[PH+](CC)CC.[Au],Potency,[5],1.18 µM (active)
same,Potency,[6],0.296 µM (active)
same,Potency,[7],0.235 µM (active)
same,Potency,[8],934 nM (active)
same,Potency,[11],2950 nM (active)
CC(C)[C@]12O[C@H]1[C@@H]1O[C@@]13[C@@]1(C)CCC4=C(COC4=O)[C@@H]1C[C@@H]1O[C@@]13C2=O,Potency,[5],0.0833 µM (active)
same,Potency,[6],0.059 µM (active)
same,Potency,[12],0.166 µM (active)
same,Potency,[10],83.3 nM (active)
CN1CCN(c2ccc([N+](=O)[O-])c3no[n+]([O-])c23)CC1,Potency,[3],inactive
S=P(c1ccccc1)(c1ccccc1)c1c(-c2ccccc2)[nH]c2ccccc12,Potency,[3],inactive
COC[C@H]1OC(=O)c2coc3c2[C@@]1(C)C1=C(C3=O)[C@@H]2CC[C@H](O)[C@@]2(C)C[C@H]1OC(C)=O,Potency,[5],18.6 µM (active)
same,Potency,[6],10.5 µM (active)
same,Potency,[12],5.25 µM (active)
same,Potency,[11],8330 nM (active)
Cn1c(CCCCCCC(=O)NO)nc2cc(N(CCCl)CCCl)ccc21,Potency,[5],2.63 µM (active)
same,Potency,[6],2.35 µM (active)
same,Potency,[10],2630 nM (active)
CC(C)C[C@H](CN)CC(=O)O,viability,[5],113%
same,Potency,[6],inactive
same,Potency,[7],inactive
same,Potency,[12],inactive
same,Potency,[8],inactive
same,Potency,[10],inactive
same,Potency,[11],inactive
C/C1=C/C[C@@H](/C(C)=C/c2csc(C)n2)OC(=O)C[C@H](O)C(C)(C)C(=O)[C@H](C)[C@@H](O)[C@@H](C)CCC1,Potency,[5],0.0934 µM (active)
same,Potency,[6],0.059 µM (active)
same,Potency,[8],118 nM (active)
same,Potency,[10],83.3 nM (active)
same,Potency,[11],93.4 nM (active)
CC(C)(NC(=O)O[C@@H]1CN2CCC1CC2)c1csc(-c2ccc(F)cc2)n1,viability,[5],91.1%
same,Potency,[12],14.8 µM (active)
same,Potency,[8],inactive
same,Potency,[11],inactive
C[C@H]1[C@H](O)[C@@H](C)/C=C/C=C/CC/C=C/C=C/C=C/C=C/[C@H](O[C@@H]2O[C@H](C)[C@@H](O)[C@H](N)[C@@H]2O)C[C@@H]2O[C@](O)(C[C@@H](O)[C@H](O)CC[C@@H](O)C[C@@H](O)C[C@@H](O)CC(=O)O[C@H]1C)C[C@H](O)[C@H]2C(=O)O,Potency,[7],inactive
same,Potency,[12],inactive
same,Potency,[10],inactive
same,Potency,[11],inactive
CC(N[C@H]1C[C@@H]1c1ccccc1)c1ccc2c(c1)OCCO2 (stereo not given in full),Potency,[6],inactive
same,Potency,[12],inactive
same,Potency,[8],1050 nM (active)
CN1C(=O)COc2c(C(=O)NC3CN4CCC3CC4)cc(Cl)cc21 (stereo not given),Potency,[7],inactive
same,Potency,[12],inactive
same,Potency,[8],inactive
Cc1c(N)nc([C@H](CC(N)=O)NC[C@@H](N)C(N)=O)nc1C(=O)N[C@H](C(=O)N[C@@H](C)[C@H](O)[C@@H](C)C(=O)N[C@@H](C(=O)NCCc1nc(-c2nc(C(=O)NCCC[S+](C)C)cs2)cs1)[C@@H](C)O)C(O[C@H]1O[C@H](CO)[C@H](O)[C@@H](O)[C@H]1O[C@H]1O[C@H](CO)[C@@H](O)[C@H](OC(N)=O)[C@@H]1O)c1cnc[nH]1 (stereo not given in full),Potency,[7],4.56 µM (active)
same,Potency,[8],inactive
same,Potency,[10],inactive
same,Potency,[11],inactive
